# Experimental data from PubChem BioAssay.
# Where “and” joins values, the source holds several entries; their conditions need not be identical. Equal values may be shown once. Calls of active or inactive are those of the source. Unless noted, no rule for the calls is given here.
# Key:
# [1] = resazurin metabolic signal in HepG2 cells – cell-based, resazurin fluorescence, 24 h, PK04 Diversity Set, profiling panel (AID 1172); conditions: HepG2 viability, higher = more signal
# [2] = budding yeast growth changes without added modifier – OD600, strain BY4716, 24 h, basal condition, primary screen (AID 1173); conditions: S. cerevisiae BY4716 growth, OD600, 24 h; higher = more signal, called active from +8 up or from −8 down
# [3] = viability profiling in MM1S myeloma cells – cell-based, resazurin fluorescence, basal, 24 h, PK04 Diversity Set, profiling panel (AID 1174); conditions: higher = more signal, called active from +8 up or from −8 down;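 also: MM1S multiple myeloma cell line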
# [4] = target: Dihydroorotate dehydrogenase (quinone), mitochondrial (Plasmodium falciparum (isolate 3D7)) (UniProt Q08210); assay: inhibition of P. falciparum DHODH – biochemical, C-terminal His tag, absorbance 600 nm, primary screen (AID 1175); conditions: PfDHODH enzyme, DCIP absorbance 600 nm; higher = more signal, called active from +8 up or from −8 down;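 also: recombinant parasite enzyme with a five histidine tag at its C terminus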
# Sequence of Dihydroorotate dehydrogenase (quinone), mitochondrial (Plasmodium falciparum (isolate 3D7)) (Q08210 whole entry, looked up): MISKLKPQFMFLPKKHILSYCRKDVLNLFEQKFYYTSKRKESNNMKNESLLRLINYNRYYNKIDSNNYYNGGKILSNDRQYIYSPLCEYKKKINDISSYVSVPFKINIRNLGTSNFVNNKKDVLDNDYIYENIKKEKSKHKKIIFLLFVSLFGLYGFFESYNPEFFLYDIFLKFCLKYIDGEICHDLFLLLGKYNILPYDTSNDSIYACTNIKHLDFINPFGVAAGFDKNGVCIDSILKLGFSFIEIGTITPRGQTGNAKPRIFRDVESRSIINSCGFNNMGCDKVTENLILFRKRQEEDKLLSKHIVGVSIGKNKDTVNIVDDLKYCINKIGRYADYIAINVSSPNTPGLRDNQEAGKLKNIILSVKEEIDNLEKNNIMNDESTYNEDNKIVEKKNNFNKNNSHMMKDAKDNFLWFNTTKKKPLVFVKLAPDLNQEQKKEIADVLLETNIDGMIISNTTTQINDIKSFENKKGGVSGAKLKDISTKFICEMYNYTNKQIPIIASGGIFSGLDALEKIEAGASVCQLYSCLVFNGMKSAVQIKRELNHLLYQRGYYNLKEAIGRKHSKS
# [5] = inhibition of PAO1 biofilm formation – strain PAO1, LB-PBS medium, absorbance 600 nm, primary screen (AID 1176); conditions: P. aeruginosa PAO1 growth/biofilm, A600, 12 h; higher = more signal
# [6] = growth modulation of vineyard yeast isolate – strain RM11-1a, OD600, basal, 24 h, primary screen (AID 1177);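 also: cultures grown under basal conditions with no added stressor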; conditions: S. cerevisiae RM11-1a growth, OD600, 24 h; higher = more signal, called active from +8 up or from −8 down
# [7] = growth of efflux-deficient E. coli DRC39 – strain DRC39, OD650, 24 h, E. coli filamentation inducers, primary screen (AID 1178);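 also: growth measured as culture turbidity by optical density at 650 nm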; conditions: E. coli DRC39 acrAB, higher = more signal, called active from +8 up or from −8 down
# [8] = growth of efflux-deficient E. coli DRC39 – strain DRC39, OD650, 48 h, E. coli filamentation inducers, primary screen (AID 1179);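 also: screen aims at cell division blockers that make cells filament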; conditions: E. coli DRC39 delta-acrAB growth, higher = more signal, called active from +8 up or from −8 down
# [9] = viability profiling in RPMI8226 myeloma cells – cell-based, resazurin fluorescence, basal, 24 h, PK04 Diversity Set, profiling panel (AID 1180); conditions: higher = more signal;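 also: RPMI8826 multiple myeloma cell line at 5000 cells per well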
# [10] = target: E3 ubiquitin-protein ligase XIAP (Homo sapiens) (UniProt P98170); assay: small molecules binding XIAP protein – biophysical, small-molecule microarray, fluorescence 635 nm, primary screen (AID 1181); conditions: higher = more signal;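 also: score merges 667 nm emission and signal to noise over triplicate slides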
# Sequence of E3 ubiquitin-protein ligase XIAP (Homo sapiens) (P98170 whole entry, looked up, the tested form may be a part): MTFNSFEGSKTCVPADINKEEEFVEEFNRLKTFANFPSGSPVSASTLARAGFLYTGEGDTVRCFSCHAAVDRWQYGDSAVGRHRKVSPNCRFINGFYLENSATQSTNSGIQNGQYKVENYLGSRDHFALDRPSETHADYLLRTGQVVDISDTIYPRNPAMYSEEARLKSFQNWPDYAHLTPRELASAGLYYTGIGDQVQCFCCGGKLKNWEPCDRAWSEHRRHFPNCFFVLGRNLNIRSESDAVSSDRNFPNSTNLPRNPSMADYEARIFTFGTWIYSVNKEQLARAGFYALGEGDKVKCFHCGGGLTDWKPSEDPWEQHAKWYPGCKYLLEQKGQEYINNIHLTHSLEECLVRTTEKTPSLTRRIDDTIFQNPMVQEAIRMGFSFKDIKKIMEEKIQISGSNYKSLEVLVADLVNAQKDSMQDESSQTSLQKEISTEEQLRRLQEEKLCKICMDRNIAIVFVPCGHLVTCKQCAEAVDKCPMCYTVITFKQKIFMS
# [11] = tested on: XIP peptide (Xip251-270) binding; assay: XIP fragment 251-270 binding compounds – biochemical, small-molecule microarray, fluorescence 635/667 nm, 0.1 µg/mL protein, primary screen (AID 1182); conditions: fluorescent protein binding, 635 nm, higher = more signal, called active from +8 up or from −8 down
# [12] = tested on: XIP peptide (Xip251-270); assay: compounds binding XIP fragment 251-270 – biochemical, small-molecule microarray, fluorescence 635/667 nm, 0.5 µg/mL protein, primary screen (AID 1183); conditions: fluorescence 635 nm, higher = more signal
# [13] = blood-stage malaria parasite viability loss – strain 3D7, DAPI fluorescence, 100 nL, primary screen (AID 1184);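 also: parasites grown inside human red blood cells in medium with human serum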; conditions: P. falciparum 3D7 growth, 3 d, higher = more signal
# [14] = target: Homeobox protein Hox-A13 (Mus musculus) (UniProt Q62424); assay: disruptors of Hoxa13 oligonucleotide interaction – biochemical, fluorescence polarization, labeled oligonucleotide, primary screen (AID 1185); conditions: Hoxa13:DNA binding, 15 min, higher = more signal, called active from +8 up or from −8 down
# Sequence of Homeobox protein Hox-A13 (Mus musculus) (Q62424 whole entry, looked up): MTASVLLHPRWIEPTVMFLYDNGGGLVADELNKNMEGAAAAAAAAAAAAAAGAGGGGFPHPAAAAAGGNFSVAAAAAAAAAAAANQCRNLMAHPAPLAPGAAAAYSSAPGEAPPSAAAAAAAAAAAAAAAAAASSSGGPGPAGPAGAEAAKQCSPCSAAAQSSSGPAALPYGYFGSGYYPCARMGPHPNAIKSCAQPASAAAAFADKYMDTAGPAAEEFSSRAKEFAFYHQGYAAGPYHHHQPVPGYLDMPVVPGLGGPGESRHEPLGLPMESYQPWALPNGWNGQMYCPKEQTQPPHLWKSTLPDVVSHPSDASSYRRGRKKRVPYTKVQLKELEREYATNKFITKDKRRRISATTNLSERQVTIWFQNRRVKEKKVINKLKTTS
# [15] = blockers of DNA damage checkpoint Chk1 activation – imaging, HeLa, hydroxyurea, phospho-Chk1 antibody, percent positive cells, primary screen (AID 1186); conditions: hydroxyurea-induced phospho-Chk1 immunofluorescence imaging, higher = more signal
# [16] = blockers of DNA damage checkpoint Chk1 activation – imaging, HeLa, hydroxyurea, phospho-Chk1 nuclear intensity, primary screen (AID 1187); conditions: hydroxyurea-induced phospho-Chk1 immunofluorescence imaging, higher = more signal
SMILES,z-score [1],z-score [2],z-score [3],composite z-score [4],z-score [5],z-score [6],z-score [7],z-score [8],z-score [9],composite z-score [10],composite z-score [11],composite z-score [12],z-score [13],z-score [14],z-score [15],z-score [16]
C[C@@H]1CC[C@@H](C(=O)O)N[C@H]1c1ccc(-c2ccco2)cc1,0.443,-0.319 (inactive),0.603 (inactive),0.268 (inactive),-0.151 (inactive),-0.0212 (inactive),0.127 (inactive),-0.551 (inactive),0.285,0.012,1.06 (inactive),0.827,-0.25,-1.59 (inactive),,
CC(CO)N1C(=O)[C@@H]2C3C(=O)OCCC=C[C@H]3OC23C=CCN(Cn2nnc4ccccc42)C(=O)[C@@H]13 (stereo partly drawn),0.576 and 0.999,0.771 (inactive) and 0.283 (inactive),-0.415 (inactive) and -0.0046 (inactive),-4.99 (inactive) and -0.478 (inactive),0.55 (inactive) and 0.798 (inactive),1.07 (inactive) and -0.995 (inactive),-0.125 (inactive) and 0.0633 (inactive),-0.214 (inactive) and -0.099 (inactive),0.0489 and -0.178,-0.0448 and -0.21,0.287 (inactive) and 0.0057 (inactive),0.699 and 0.41,-0.0355 and 0.986,-3.43 (inactive) and -5.52 (inactive),0.787 (inactive) and 0.875 (inactive),0.336 (inactive) and 0.749 (inactive)
CCOC(=O)C[C@H]1[C@H](OC(=O)c2ccccc2-c2ccccc2)[C@@H](NC(=O)c2ccccc2)c2cc(OCCCO)ccc2N1C(=O)c1ccc2ccccc2n1,0.578 and -0.48,-0.602 (inactive) and 1.01 (inactive),0.602 (inactive) and -0.924 (inactive),0.139 (inactive) and -0.264 (inactive),-0.152 (inactive) and 0.432 (inactive),-0.26 (inactive) and -0.698 (inactive),1.39 (inactive) and -0.851 (inactive),0.845 (inactive) and -0.687 (inactive),-0.236 and -0.847,-0.227 and 0.0451,-0.196 (inactive) and 0.367 (inactive),-0.0343 and 0.393,-0.345 and 0.0894,-3.24 (inactive) and -1.56 (inactive),0.105 (inactive) and -0.0471 (inactive),0.118 (inactive) and -0.0805 (inactive)
COC(=O)C1=C(C)N(Cc2ccccc2)C2=C(C(C)=O)C[C@@](O)(C(=O)OC)C(=O)N2[C@@H]1c1ccccc1,0.5 and 0.54,-1.89 (inactive) and -2.55 (inactive),-1.51 (inactive) and 0.956 (inactive),-0.557 (inactive) and -0.986 (inactive),0.781 (inactive),-1.29 (inactive) and -2.02 (inactive),-0.0507 (inactive) and 0.915 (inactive),0.0063 (inactive) and -1.49 (inactive),1.28 and 0.192,0.215 and -0.005,0.411 (inactive) and 1.64 (inactive),-0.358 and 0.645,0.467 and 0.637,-1.52 (inactive) and -2.36 (inactive),,
CCCC[C@@H]1CN2[C@H](c3ccc(Br)cc3)[C@@H](C)CC[C@H]2C(=O)O1,0.0187 and 0.563,-1.99 (inactive) and -1.8 (inactive),0.0474 (inactive) and 0.358 (inactive),0.0663 (inactive) and -0.155 (inactive),0.192 (inactive) and -0.172 (inactive),0.434 (inactive) and -0.478 (inactive),1.06 (inactive) and 0.354 (inactive),0.958 (inactive) and 0.41 (inactive),0.735 and 0.839,-0.256 and -0.352,0.744 (inactive) and -0.433 (inactive),-0.322 and -0.118,-0.0735 and 0.113,-1.48 (inactive) and -3.43 (inactive),,
C#CCCCON=C1C[C@@H](O)[C@@H](O)[C@@H]2[C@@H]3C(=O)N(C4CCCCC4)C(=O)[C@@H]3CC[C@H]12,-0.477,-0.248 (inactive),-2.78 (inactive),-0.822 (inactive),-0.568 (inactive),-0.126 (inactive),0.331 (inactive),0.771 (inactive),-1.08,-0.0945,0.57 (inactive),0.545,1.43,0.504 (inactive),,
